Results published in ChEMBL document CHEMBL1961873, “Compounds: GSK PKIS; Assays: Nanosyn kinase panel” (2012).

Assays:
[1] = target: T1, Serine/threonine-protein kinase D2 (Homo sapiens) (UniProt Q9BZL6); conditions: at 1 µM;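 also: mean value of PRKD2 inhibition, from the GSK PKIS screening panel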
T1 sequence (whole entry): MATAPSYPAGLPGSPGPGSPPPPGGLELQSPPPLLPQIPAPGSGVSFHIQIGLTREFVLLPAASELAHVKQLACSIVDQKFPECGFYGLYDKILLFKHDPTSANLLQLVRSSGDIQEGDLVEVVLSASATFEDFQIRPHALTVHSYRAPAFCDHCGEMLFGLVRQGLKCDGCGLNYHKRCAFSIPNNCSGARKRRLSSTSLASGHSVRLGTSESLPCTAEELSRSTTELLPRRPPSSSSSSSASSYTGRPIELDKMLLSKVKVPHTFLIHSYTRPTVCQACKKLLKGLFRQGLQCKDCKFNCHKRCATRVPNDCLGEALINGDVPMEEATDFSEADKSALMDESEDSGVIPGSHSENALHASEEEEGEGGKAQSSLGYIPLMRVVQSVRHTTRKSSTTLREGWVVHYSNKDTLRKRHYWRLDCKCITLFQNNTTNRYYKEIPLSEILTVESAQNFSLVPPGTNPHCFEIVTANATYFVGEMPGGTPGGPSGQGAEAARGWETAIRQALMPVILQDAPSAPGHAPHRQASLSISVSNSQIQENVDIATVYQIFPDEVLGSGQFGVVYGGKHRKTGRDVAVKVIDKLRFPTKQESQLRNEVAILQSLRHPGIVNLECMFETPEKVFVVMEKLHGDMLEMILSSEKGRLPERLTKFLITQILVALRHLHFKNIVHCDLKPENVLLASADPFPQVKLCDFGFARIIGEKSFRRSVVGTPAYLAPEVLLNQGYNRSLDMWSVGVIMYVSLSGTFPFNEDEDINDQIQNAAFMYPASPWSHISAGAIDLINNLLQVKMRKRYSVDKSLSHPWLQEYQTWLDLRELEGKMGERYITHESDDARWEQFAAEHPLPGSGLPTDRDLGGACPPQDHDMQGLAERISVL

[2] = target: T2, Serine/threonine-protein kinase D3 (Homo sapiens) (UniProt O94806); conditions: at 0.1 µM
T2 sequence (whole entry): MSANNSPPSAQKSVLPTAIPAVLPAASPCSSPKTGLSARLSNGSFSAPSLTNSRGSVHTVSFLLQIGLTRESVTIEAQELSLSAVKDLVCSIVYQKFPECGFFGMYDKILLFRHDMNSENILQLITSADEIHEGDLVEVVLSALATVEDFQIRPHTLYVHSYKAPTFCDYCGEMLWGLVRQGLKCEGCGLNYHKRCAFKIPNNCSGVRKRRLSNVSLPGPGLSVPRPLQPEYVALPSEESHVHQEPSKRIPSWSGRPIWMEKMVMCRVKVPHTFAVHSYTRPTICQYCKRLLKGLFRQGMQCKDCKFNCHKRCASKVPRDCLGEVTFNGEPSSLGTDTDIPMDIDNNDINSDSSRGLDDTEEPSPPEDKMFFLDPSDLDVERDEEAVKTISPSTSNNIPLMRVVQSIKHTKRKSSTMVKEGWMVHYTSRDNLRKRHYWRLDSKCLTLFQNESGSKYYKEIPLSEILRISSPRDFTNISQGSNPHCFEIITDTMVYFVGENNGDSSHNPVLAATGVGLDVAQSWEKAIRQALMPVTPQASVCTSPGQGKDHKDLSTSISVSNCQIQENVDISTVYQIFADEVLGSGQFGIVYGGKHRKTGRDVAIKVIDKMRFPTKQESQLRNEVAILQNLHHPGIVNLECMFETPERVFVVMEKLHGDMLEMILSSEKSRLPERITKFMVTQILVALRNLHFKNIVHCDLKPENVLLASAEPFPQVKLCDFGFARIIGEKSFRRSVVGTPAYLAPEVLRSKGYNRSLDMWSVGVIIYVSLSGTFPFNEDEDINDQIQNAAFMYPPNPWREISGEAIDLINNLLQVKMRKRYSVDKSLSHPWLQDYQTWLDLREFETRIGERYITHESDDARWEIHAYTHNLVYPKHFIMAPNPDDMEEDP

[3] = target: T2, Serine/threonine-protein kinase D3 (Homo sapiens); conditions: at 1 µM
[4] = target: T3, cGMP-dependent protein kinase 1 (Homo sapiens) (UniProt Q13976); conditions: at 0.1 µM
T3 sequence (whole entry): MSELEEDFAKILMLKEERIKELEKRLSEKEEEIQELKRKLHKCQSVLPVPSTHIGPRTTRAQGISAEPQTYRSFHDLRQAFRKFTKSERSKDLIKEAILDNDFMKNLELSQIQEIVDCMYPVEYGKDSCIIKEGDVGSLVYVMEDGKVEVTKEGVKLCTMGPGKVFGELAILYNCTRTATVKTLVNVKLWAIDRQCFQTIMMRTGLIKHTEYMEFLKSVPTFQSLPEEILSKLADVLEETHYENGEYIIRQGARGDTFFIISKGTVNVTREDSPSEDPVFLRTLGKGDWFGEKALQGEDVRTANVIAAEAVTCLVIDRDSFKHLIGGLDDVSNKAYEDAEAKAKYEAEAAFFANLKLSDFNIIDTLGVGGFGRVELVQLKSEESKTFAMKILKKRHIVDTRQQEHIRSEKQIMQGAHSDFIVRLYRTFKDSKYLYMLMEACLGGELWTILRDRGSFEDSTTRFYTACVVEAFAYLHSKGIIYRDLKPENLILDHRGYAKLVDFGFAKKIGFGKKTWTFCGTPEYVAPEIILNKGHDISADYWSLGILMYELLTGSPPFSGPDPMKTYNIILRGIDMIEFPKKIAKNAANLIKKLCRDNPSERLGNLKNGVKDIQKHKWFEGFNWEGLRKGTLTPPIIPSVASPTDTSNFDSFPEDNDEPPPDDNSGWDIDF

[5] = target: T3, cGMP-dependent protein kinase 1 (Homo sapiens); conditions: at 1 µM
[6] = target: T4, cGMP-dependent protein kinase 2 (Homo sapiens) (UniProt Q13237); conditions: at 0.1 µM
T4 sequence (whole entry): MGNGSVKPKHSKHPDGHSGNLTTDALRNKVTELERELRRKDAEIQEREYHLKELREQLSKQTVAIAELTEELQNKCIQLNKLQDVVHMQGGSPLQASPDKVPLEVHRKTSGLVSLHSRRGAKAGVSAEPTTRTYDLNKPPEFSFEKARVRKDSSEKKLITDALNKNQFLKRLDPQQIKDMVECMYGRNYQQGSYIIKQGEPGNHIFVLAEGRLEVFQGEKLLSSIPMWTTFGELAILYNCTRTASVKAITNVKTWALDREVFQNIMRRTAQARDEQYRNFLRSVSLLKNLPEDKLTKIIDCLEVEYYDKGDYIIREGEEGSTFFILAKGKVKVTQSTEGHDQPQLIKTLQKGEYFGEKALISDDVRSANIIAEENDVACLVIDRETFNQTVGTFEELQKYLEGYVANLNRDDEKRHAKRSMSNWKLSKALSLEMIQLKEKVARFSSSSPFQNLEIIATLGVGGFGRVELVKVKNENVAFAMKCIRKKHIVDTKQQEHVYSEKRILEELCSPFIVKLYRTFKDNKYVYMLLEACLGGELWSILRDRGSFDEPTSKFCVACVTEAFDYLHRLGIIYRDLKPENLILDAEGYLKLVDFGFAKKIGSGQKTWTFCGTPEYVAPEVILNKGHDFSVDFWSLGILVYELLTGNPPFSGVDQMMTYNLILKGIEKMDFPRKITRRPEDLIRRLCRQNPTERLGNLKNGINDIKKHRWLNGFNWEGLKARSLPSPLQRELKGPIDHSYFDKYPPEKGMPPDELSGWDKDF

[7] = target: T4, cGMP-dependent protein kinase 2 (Homo sapiens); conditions: at 1 µM
[8] = target: T5, cAMP-dependent protein kinase catalytic subunit PRKX (Homo sapiens) (UniProt P51817); conditions: at 0.1 µM
T5 sequence (whole entry): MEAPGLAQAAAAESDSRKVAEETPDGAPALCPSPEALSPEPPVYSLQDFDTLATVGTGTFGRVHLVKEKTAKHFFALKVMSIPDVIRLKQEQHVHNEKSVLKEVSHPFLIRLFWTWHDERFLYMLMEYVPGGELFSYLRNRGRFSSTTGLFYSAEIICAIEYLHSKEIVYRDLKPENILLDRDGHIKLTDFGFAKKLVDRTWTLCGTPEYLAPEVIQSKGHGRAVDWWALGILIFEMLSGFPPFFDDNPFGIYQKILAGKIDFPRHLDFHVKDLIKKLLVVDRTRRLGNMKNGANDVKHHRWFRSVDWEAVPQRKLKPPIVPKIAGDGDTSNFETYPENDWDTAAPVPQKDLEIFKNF

[9] = target: T5, cAMP-dependent protein kinase catalytic subunit PRKX (Homo sapiens); conditions: at 1 µM
[10] = target: Rho-associated protein kinase 1 (Homo sapiens) (UniProt Q13464); conditions: at 0.1 µM
[11] = target: Rho-associated protein kinase 1 (Homo sapiens) (UniProt Q13464); conditions: at 1 µM
[12] = target: Rho-associated protein kinase 2 (Homo sapiens) (UniProt O75116); conditions: at 0.1 µM
[13] = target: Rho-associated protein kinase 2 (Homo sapiens) (UniProt O75116); conditions: at 1 µM
[14] = target: Ribosomal protein S6 kinase alpha-1 (Homo sapiens) (UniProt Q15418); conditions: at 0.1 µM
[15] = target: Ribosomal protein S6 kinase alpha-1 (Homo sapiens) (UniProt Q15418); conditions: at 1 µM
[16] = target: Ribosomal protein S6 kinase alpha-3 (Homo sapiens) (UniProt P51812); conditions: at 0.1 µM
[17] = target: Ribosomal protein S6 kinase alpha-3 (Homo sapiens) (UniProt P51812); conditions: at 1 µM
[18] = target: Ribosomal protein S6 kinase alpha-2 (Homo sapiens) (UniProt Q15349); conditions: at 0.1 µM
[19] = target: Ribosomal protein S6 kinase alpha-2 (Homo sapiens) (UniProt Q15349); conditions: at 1 µM
[20] = target: Ribosomal protein S6 kinase alpha-6 (Homo sapiens) (UniProt Q9UK32); conditions: at 0.1 µM;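 also: reported value is the mean inhibition of RSK4, from the GSK PKIS kinase inhibitor screen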
Sequence of Ribosomal protein S6 kinase alpha-6 (Homo sapiens) (Q9UK32 whole entry): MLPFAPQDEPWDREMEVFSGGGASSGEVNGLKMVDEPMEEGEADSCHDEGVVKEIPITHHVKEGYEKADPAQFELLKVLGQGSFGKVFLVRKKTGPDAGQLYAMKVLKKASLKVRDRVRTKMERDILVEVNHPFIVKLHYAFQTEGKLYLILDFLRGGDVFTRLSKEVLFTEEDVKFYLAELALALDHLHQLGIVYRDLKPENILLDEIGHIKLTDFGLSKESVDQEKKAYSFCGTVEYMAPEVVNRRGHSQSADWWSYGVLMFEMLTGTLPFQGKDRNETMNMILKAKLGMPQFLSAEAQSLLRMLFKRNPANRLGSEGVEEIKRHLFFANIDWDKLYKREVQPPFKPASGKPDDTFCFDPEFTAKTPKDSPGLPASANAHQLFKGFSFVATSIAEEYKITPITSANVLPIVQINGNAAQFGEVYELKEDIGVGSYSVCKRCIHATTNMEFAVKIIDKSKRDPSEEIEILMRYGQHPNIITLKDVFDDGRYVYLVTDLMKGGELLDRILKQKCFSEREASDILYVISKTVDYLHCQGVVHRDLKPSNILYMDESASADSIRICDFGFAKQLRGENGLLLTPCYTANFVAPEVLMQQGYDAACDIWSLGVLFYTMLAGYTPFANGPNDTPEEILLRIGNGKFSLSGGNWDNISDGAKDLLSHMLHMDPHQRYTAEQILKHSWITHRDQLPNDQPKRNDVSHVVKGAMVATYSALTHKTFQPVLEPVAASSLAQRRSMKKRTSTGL

Sequence of Ribosomal protein S6 kinase alpha-1 (Homo sapiens) (Q15418 whole entry): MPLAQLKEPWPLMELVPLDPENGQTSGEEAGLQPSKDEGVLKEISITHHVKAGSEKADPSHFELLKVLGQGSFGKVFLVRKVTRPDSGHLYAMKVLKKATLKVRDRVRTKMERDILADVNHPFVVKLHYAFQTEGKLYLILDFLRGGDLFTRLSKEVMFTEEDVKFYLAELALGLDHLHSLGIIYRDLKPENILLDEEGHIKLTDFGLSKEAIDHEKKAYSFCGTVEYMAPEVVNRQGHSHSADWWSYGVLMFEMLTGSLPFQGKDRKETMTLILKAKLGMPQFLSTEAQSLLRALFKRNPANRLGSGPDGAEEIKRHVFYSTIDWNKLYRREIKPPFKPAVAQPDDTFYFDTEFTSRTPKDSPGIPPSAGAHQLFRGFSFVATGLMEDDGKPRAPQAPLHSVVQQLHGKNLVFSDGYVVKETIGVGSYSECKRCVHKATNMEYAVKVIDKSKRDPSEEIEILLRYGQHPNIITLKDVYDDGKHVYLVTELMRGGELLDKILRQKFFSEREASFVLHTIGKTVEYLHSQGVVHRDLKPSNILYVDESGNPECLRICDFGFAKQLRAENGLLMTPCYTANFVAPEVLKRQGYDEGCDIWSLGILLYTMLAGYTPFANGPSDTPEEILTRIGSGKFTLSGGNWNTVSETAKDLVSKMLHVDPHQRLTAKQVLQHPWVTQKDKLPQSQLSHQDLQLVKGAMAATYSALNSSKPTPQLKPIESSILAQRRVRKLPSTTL
Sequence of Rho-associated protein kinase 2 (Homo sapiens) (O75116 whole entry, looked up): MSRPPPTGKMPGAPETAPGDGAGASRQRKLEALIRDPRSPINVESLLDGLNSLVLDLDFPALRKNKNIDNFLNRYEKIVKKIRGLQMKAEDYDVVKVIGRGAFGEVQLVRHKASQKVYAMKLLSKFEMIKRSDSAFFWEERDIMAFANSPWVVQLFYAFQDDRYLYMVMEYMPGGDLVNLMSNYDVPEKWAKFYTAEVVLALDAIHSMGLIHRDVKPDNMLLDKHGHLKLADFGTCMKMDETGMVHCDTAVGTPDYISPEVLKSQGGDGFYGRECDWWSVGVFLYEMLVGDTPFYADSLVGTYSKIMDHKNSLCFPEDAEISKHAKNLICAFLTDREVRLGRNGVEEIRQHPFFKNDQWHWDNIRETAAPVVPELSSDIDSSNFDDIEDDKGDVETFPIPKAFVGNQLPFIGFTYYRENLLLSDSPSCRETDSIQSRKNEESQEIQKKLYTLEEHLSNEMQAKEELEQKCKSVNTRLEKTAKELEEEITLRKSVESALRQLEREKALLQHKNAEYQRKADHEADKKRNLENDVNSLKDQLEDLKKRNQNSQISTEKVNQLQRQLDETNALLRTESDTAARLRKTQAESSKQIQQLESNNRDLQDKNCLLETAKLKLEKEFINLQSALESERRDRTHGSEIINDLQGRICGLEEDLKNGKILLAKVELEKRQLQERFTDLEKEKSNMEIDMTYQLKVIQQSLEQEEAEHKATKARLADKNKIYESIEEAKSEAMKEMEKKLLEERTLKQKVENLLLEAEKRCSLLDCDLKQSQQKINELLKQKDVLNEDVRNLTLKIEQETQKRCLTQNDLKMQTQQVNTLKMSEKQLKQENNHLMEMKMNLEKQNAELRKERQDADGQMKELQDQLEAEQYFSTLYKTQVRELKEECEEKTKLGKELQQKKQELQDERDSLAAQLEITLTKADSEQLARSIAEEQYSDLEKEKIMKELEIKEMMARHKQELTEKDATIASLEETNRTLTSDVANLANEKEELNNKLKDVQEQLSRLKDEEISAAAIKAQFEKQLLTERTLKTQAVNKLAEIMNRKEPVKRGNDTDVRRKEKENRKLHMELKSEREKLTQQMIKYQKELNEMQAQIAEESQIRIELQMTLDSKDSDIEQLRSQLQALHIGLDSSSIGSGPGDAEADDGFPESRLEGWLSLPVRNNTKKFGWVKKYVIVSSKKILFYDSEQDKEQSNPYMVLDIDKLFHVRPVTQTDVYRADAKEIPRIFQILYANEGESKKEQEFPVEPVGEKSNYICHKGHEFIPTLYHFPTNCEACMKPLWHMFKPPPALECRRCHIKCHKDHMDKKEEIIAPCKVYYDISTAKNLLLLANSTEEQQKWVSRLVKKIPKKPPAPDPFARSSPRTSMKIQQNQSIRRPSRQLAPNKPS
Sequence of Ribosomal protein S6 kinase alpha-2 (Homo sapiens) (Q15349 whole entry): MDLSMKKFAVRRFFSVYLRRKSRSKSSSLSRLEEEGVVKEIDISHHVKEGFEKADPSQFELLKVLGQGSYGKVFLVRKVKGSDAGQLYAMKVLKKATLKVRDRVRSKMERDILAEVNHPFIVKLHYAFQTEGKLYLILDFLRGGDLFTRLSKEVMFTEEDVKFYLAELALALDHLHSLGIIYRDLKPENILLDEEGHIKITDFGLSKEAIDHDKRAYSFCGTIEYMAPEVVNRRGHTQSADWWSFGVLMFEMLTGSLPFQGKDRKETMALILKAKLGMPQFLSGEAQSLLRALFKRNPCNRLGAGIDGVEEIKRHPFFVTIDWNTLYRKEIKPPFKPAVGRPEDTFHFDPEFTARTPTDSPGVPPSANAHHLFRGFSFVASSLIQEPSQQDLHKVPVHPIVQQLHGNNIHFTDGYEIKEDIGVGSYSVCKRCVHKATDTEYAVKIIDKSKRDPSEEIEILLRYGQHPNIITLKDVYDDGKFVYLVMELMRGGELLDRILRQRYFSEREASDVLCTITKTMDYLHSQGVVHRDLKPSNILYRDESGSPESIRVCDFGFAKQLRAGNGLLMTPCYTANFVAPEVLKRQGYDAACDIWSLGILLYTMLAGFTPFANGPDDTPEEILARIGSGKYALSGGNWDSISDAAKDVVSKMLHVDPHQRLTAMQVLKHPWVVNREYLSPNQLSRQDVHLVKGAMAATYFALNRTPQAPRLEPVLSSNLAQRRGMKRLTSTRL
Sequence of Ribosomal protein S6 kinase alpha-3 (Homo sapiens) (P51812 whole entry): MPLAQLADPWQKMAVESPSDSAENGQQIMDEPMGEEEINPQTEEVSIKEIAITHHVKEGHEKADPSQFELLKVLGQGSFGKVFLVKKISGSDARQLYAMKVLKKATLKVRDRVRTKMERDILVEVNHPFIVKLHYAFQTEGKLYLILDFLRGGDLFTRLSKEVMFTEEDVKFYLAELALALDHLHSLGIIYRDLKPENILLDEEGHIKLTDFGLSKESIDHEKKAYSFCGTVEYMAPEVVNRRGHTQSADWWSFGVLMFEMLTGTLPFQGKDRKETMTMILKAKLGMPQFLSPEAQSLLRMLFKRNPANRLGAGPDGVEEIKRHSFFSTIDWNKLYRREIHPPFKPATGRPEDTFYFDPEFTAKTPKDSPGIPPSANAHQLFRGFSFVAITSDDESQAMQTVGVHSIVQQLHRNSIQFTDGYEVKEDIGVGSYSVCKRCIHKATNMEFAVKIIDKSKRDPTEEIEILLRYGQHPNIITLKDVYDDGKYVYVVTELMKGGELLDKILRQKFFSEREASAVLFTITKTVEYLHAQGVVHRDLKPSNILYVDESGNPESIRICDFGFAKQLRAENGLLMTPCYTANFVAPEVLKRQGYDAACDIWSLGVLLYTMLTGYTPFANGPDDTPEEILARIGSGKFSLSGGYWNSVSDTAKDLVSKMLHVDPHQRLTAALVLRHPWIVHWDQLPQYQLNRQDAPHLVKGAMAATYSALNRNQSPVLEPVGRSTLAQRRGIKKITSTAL

| Compound | inhibition [1] [%] | inhibition [2] [%] | inhibition [3] [%] | inhibition [4] [%] | inhibition [5] [%] | inhibition [6] [%] | inhibition [7] [%] | inhibition [8] [%] | inhibition [9] [%] | inhibition [10] [%] | inhibition [11] [%] | inhibition [12] [%] | inhibition [13] [%] | inhibition [14] [%] | inhibition [15] [%] | inhibition [16] [%] | inhibition [17] [%] | inhibition [18] [%] | inhibition [19] [%] | inhibition [20] [%] |
| --- | --- | --- | --- | --- | --- | --- | --- | --- | --- | --- | --- | --- | --- | --- | --- | --- | --- | --- | --- | --- |
| CCCNc1cccc(-n2ncc3c(N/N=C/c4ccncc4)ncnc32)c1 | 1.21 | 0.66 | 0.02 | 0.73 | 2.57 | 2.7 | 4.72 | 2.18 | 4.42 | 2.35 | 13.7 | 4.97 | 28.1 | 1.36 | 4.72 | 1.62 | 4.75 | -0.01 | 2.43 | 0.53 |
| Cc1cc(O)cc(C)c1/C=C/c1cncc(C(=O)OC(C)(C)C)c1 | 1.78 | 2.12 | 2.64 | 3.26 | 3.58 | 1.21 | 2.65 | 3.57 | 6.36 | 2.92 | 2.78 | 4.67 | 3.55 | 0.74 | 1.77 | 1.52 | 1.88 | 1.57 | 1.41 | 0.33 |
| Cc1nnc(-c2cccc(-c3ccc(C(=O)NCC4CC4)cc3)c2)o1 | 7.93 | 6.14 | 7.35 | 3.58 | 5.43 | 3.23 | 3.44 | 3.54 | 4.63 | 0.97 | 2.23 | 3.74 | 6.19 | 2.8 | 4.92 | 1.25 | 1.76 | 3.01 | 2.85 | 2.12 |
| OCCCNc1nccc(-c2c(-c3ccc(F)cc3)nn3cc(C(F)(F)F)ccc23)n1 | 16.9 | 4.73 | 33.9 | 1.52 | 4.78 | 2.03 | 3.96 | 0.4 | -0.76 | 0.15 | 2.58 | 2.07 | 2.72 | 1.23 | 2.41 | 0.38 | 1.08 | 1.69 | 2.43 | 0.24 |
| COc1ccccc1-c1cc(/C=C2\C(=O)Nc3ncc(Br)cc32)cc(Br)c1O | 6.48 | 5.02 | 6.21 | 2.01 | 5.3 | 1.73 | 5.97 | 0.16 | 0.16 | 0.21 | 2.31 | 1.89 | 2.15 | 0.44 | 0.08 | 0.16 | 1.15 | 1.52 | 3.85 | -0.23 |
| O=C(O[C@H]1CN[C@H](C#Cc2cc3ncnc(Nc4ccc5c(ccn5Cc5cc(F)ccc5F)c4)c3s2)C1)N1CCOCC1 | 5.35 | 5.21 | 6.35 | 2.6 | 3.55 | 2.56 | 3.72 | 2.19 | 2.67 | 0.77 | 3.4 | 2.86 | 5.23 | 1.53 | 1.62 | 0.96 | 0.89 | 3.56 | 2.57 | 1.53 |
